System in the first assay: not listed separately
Description: modulators of HCV replicon luciferase signal, primary screen, HCV replication inhibitor project, Huh7 cells, luciferase reporter (AID 1109).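 Also: huh7 hepatoma cells harbouring a luciferase neomycin HCV replicon reporter; luciferase luminescence as measure of HCV replicon replication; test concentration not given here.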 The note with it: 48 h, higher = more signal. For orientation: A replicon is a self-replicating genome or part of one, used to study replication in cells.
Compound `CCOC(=O)C[C@H]1[C@H](OC(=O)Cc2ccc3c(c2)OCO3)[C@@H](NC(=O)c2ccc3ccccc3n2)c2cc(OCCCO)ccc2N1C(=O)c1ccc2ccccc2n1` came in with a z-score of -1.63. With `CC[C@@H]1C=C(C(=O)O)[C@H](c2ccccc2)N1S(=O)(=O)c1ccc(C)cc1`, the z-score was -1.33.

In turn, `CC(C)N1C(=O)C[C@@](C(=O)O)(c2ccc([N+](=O)[O-])cc2)[C@H]1c1ccc(CO)cc1` had a z-score of 0.253.

For another assay, the target named is Left-right determination factor 2 (Homo sapiens) (UniProt O00292). Description: LEFTY2 binders on small-molecule microarrays, primary screen, biochemical, small-molecule microarray, 635 nm fluorescence scan (AID 1110). Particulars: LEFTY2 binding, higher = more signal.
Sequence of Left-right determination factor 2 (Homo sapiens) (O00292 whole entry, looked up): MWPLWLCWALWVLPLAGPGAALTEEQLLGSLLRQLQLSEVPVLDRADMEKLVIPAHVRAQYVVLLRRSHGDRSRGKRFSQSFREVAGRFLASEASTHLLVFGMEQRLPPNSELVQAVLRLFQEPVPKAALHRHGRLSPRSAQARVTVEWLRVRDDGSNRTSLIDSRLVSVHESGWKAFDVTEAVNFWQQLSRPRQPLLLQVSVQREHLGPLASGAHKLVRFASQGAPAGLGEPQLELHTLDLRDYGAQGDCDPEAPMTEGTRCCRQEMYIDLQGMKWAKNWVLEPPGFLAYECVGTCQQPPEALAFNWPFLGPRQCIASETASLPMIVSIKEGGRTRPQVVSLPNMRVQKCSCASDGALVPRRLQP
As for `CO[C@H]1O[C@H](CO)[C@@H](OC(=O)Nc2ccc3c(c2)OCO3)[C@H](OC(=O)Nc2ccc3c(c2)OCO3)[C@@H]1OC(=O)Nc1ccc2c(c1)OCO2`, the composite z-score was 0.472. In the case of `CCOC(=O)C[C@H]1[C@H](OC(=O)c2ccccc2-c2ccccc2)[C@@H](NC(=O)c2ccc3ccccc3c2)c2cc(OCCCO)ccc2N1C(=O)c1ccccc1`, the composite z-score stood at 0.596. On the same count and under the same terms, then `CC(C)[Si]1(C(C)C)OCc2cc(-c3ccc(-c4ccc(Cl)c(Cl)c4)o3)nc(-c3ccccc3)c21`, with -1.59; and `COc1ccc([C@H]2OC[C@@H]3C[C@H](Cc4ccccc4)C(=O)N32)cc1`, with 0.367.

In the case of `COC(=O)C(CC#Cc1ccc2c(c1)[C@]1(C(=O)N2)[C@H](c2ccc(O)cc2)N2[C@H](c3ccccc3)[C@H](c3ccccc3)OC(=O)[C@H]2[C@@H]1C(=O)NC[C@H](O)c1ccccc1)C(=O)OC`, the composite z-score amounted to 0.337. Turning to `CC(=O)N1CC2(CC2)CC1c1ccccc1` (stereo not drawn), the composite z-score came out at 0.171. On the same count and under the same terms, as for `COc1ccc([Si](C)(C)[C@@H]2[C@@H](CC(=O)N3CCC[C@H]3CO)O[C@]3(C(=O)N(Cc4cccc(N5C(=O)COc6ccccc65)c4)c4ccccc43)[C@H]2C)cc1`, the figure is 0.486; as for `O=c1cccc(-c2ccc([N+](=O)[O-])cc2)o1`, 0.37; as for `N[C@@H](Cc1ccccc1)C(=O)NCc1cn(Cc2ccccc2)nn1`, 0.167.

On to `O=C1C2C=CC(C(O)c3cccc(O)c3)N(Nc3ccc([N+](=O)[O-])cc3)C2C(=O)N1c1ccccc1` (stereo not drawn), for which the composite z-score came to 0.183. The same measure, in the same setting: as for `CC(C)c1ccc(NN2C(C(O)c3ccc(F)cc3)C=CC3C(=O)N(c4ccccc4)C(=O)C32)cc1` (stereo not drawn), the figure is 0.397; as for `C=CC[C@@H](OC(=O)Nc1ccc(SC)cc1)c1ccc(O)c(F)c1`, -0.28; as for `COc1cc2c(cc1O)C(C1CC1)N(C)CC2` (stereo not drawn), -0.893. Turning to `O=C1CS(=O)(=O)C(c2cccc([N+](=O)[O-])c2)N1c1ccccc1` (stereo not drawn), the composite z-score was 0.432.

For the compound `COC(=O)[C@@H]1N=C(c2ccc(OCCCO)cc2)O[C@@H]1c1ccccc1`, the composite z-score is -1.55. Still for that read-out and setting: then `O=C1NC(=O)C2C1C=CC(C(O)c1ccco1)N2Nc1ccc(Cl)cc1Cl` (stereo not drawn), with -0.39. Regarding `COc1ccc([Si](C)(C)[C@@H]2[C@@H](CCO)O[C@]3(C(=O)N(Cc4cccc(NC(=O)[C@H](C)O)c4)c4ccccc43)[C@H]2C)cc1`, the composite z-score was found to be 0.0544. The compound `CCCN1C(=O)[C@]2(Cc3ccccc31)N=C(c1ccc(OCCCO)cc1)O[C@@H]2c1ccccc1` showed a composite z-score of -0.148. In turn, `CN(C)C(=O)[C@@]1(Cc2ccccc2)N=C(c2ccc(OCCCO)cc2)O[C@H]1c1ccccc1` showed a composite z-score of -0.469.

Compound `COCCOC(=O)N1C(=O)[C@@]2(c3cc(C#CC4(O)CCCCCC4)ccc31)[C@H](c1ccc(O)cc1)N1[C@H](c3ccccc3)[C@H](c3ccccc3)OC(=O)[C@H]1[C@@H]2C(=O)N1CCN(c2ncccn2)CC1` came in with a composite z-score of 0.45. The same measure, in the same setting: as for `COc1ccc(CCNC(=O)[C@@]2(Cc3ccccc3I)c3ccccc3C(=O)N(C3CCCCC3)[C@H]2c2ccc(CO)cc2)cc1`, the figure is -0.425; as for `CCOC(=O)C=Cc1cccc(C)c1O`, 0.111.

`C=CCC(OC(C)=O)[C@@H]1[C@@H](N(Cc2ccc(-c3cccc(C(F)(F)F)c3)o2)C(=O)Cc2ccc(OC)cc2)c2cc(OCCCO)ccc2N1C(=O)c1ccc(-c2ccccc2)cc1` (stereo partly drawn) came in with a composite z-score of -0.164.

`O=C1[C@H]2C=C(I)[C@H](C[C@@H]2OCCOCCO)[C@@]12CO2` returned a composite z-score of 0.547. Still for that read-out and setting: as for `C#Cc1cc2ccccc2oc1=O`, the figure is -2.19.

`O=C(Cc1ccccc1)[C@H]1C2C=CCCC(c3ccccc3)=C2CN1Cc1ccccc1` (stereo partly drawn) displayed a composite z-score of 0.174. Same read-out and setting: then `O=C1O[C@@H](c2ccccc2)[C@@H](c2ccccc2)N2[C@@H](c3ccc(OCCO)cc3)[C@]3(C(=O)Nc4ccc(C#CC5=CCCCC5)cc43)[C@@H](C(=O)NC[C@H](O)c3ccccc3)[C@H]12`, with 0.665; and `COc1cc2c(cc1O)C(C1CC1)N(Cc1cccc(OC(F)(F)F)c1)CC2` (stereo not drawn), with -0.116. Compound `[N-]=[N+]=NCc1ccccc1[C@@H]1OC(c2ccc(OCCCO)cc2)=N[C@]1(CCS(=O)(=O)c1ccccc1)C(=O)O` came in with a composite z-score of -0.151.

For the compound `[N-]=[N+]=NCc1ccccc1[C@H]1OC(c2ccc(OCCCO)cc2)=N[C@@]1(Cc1ccccc1N=[N+]=[N-])C(=O)NCC(O)CO` (stereo partly drawn), the composite z-score is -0.591. On the same count and under the same terms, as for `COCCOC(=O)N1C(=O)[C@@]2(c3ccccc31)[C@H](C(=O)NC[C@H](O)c1ccccc1)[C@H]1C(=O)O[C@H](c3ccccc3)[C@H](c3ccccc3)N1[C@@H]2c1ccc(O)cc1`, the figure is 0.768; as for `O=C1OCCC/C=C\[C@H]2OC34C=CCN(c5ccc6ccccc6c5)C(=O)[C@H]3N(CCO)C(=O)[C@@H]4C12` (stereo partly drawn), -1.2. For the compound `CCOC(=O)C[C@H]1[C@H](OC(=O)Cc2ccc3c(c2)OCO3)[C@@H](NC(=O)c2ccc3ccccc3n2)c2cc(OCCCO)ccc2N1C(=O)c1ccc2ccccc2n1`, the composite z-score was 0.464. The same measure, in the same setting: then `CC[C@@H]1C=C(C(=O)O)[C@H](c2ccccc2)N1S(=O)(=O)c1ccc(C)cc1`, with 0.0801; and `CC(C)N1C(=O)C[C@@](C(=O)O)(c2ccc([N+](=O)[O-])cc2)[C@H]1c1ccc(CO)cc1`, with -1.14.

For the origin of these results see PubChem BioAssay.
